This passage reports Potency results from PubChem BioAssay (Tox21).

Test [1] can be described thus: qHTS assay to identify small molecule agonists of the RXR signaling pathway - cell viability counter screen (AID 1159529). Also: nearly all actives have a fitted effect of over 50% in size. Also: potency is read from the fitted curve at half-maximal effect. Put shortly: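 Steps: seed RXR-alpha-UAS-bla HEK 293T cells in assay medium containing 2% charcoal-stripped FBS; incubate 5 hr; add compounds in DMSO; incubate 16 hr at 37 C; after the bla read, add CellTiter-Glo and read luminescence at 30 min.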
In general terms: Quantitative high-throughput screening tests each substance at several concentrations.

Test [2] in a line: qHTS assay to identify small molecule antagonists of the retinoid acid receptor (RAR) signaling pathway - cell viability counter screen (AID 1159551). Also: nearly all actives have a fitted effect of over 35% in size. The gist of the method:
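Seed C3RL4 cells; next day add compound, then retinol to 1 uM final; incubate 6 h at 37 C; add CellTiter-Glo; read luminescence after 30 min at RT.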

Test [3] can be described thus: qHTS assay to identify small molecule antagonists of the retinoic acid receptor (RAR) signaling pathway (AID 1159552; also: nearly all actives have a fitted effect of over 50% in size). Put shortly: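 Retinol at 1 uM final stimulated RARE-luciferase expression in C3RL4 cells exposed to test compounds for 6 hr at 37 C. Reduced luminescence, read 30 min after detection reagent, indicated pathway antagonism.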
Test [4] in a line: qHTS assay to identify small molecule agonists of the retinoic acid receptor (RAR) signaling pathway (AID 1159553). Also: potency is read from the fitted curve at half-maximal effect. The gist of the method: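 Activation of retinol signaling was monitored via a RARE luciferase reporter in C3RL4 cells. After 6 hr compound treatment at 37 C, detection reagent was added for 30 min at room temperature before luminescence reading.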

Inconclusive results are not listed. The source made the active and inactive calls. Calls follow the shape of the dose curve; as a rule, active = well fitted curve in the direction sought with a large enough effect in the repeat runs; inconclusive = weak or mixed curves; inactive = no such curve, though single readings can be large; an effect the other way counts as inactive or inconclusive.

Take `Oc1ccc(Nc2ccccc2)cc1`: in test [1], the Potency was 30.9 µM (active). The Potency result in test [2], in test [3] and in test [4] was “inactive” in each case.

On to `CCCOc1ccc(S(=O)(=O)N2CCN(CC)CC2)cc1-c1nc2c(CC)n(Cc3ccccn3)nc2c(=O)[nH]1`, for which the Potency result in test [1], in test [2], in test [3] and in test [4] was “inactive” throughout.

On to `O=C(/C=C/c1ccccc1)OCCCc1ccccc1`, for which the Potency result in test [1], in test [2] and in test [3] was “inactive” in each case. In test [4], the Potency was 61.1 µM (active).

As for `CCOC(=N)CC(=O)OCC`, the Potency entry in test [1], in test [2], in test [3] and in test [4] was “inactive” in each case.

`CO[C@H]1O[C@H](CO)[C@@H](O)[C@H](O)[C@H]1O`: the Potency entry in test [1], in test [2], in test [3] and in test [4] was “inactive” each time.

On to `O=C(O)C(Cc1cc(I)c(O)c(I)c1)c1ccccc1` (configuration not stated), for which the Potency entry in test [1], in test [2], in test [3] and in test [4] was “inactive” in each case.

Regarding `CCC(C(=O)OCCN(CC)CC)c1ccccc1` (configuration not stated), the Potency entry in test [1], in test [2], in test [3] and in test [4] was “inactive” each time.

On to `COc1ccc(CCC(=O)c2c(O)cc(O[C@@H]3O[C@H](CO)[C@@H](O)[C@H](O)[C@H]3O[C@@H]3O[C@@H](C)[C@H](O)[C@@H](O)[C@H]3O)cc2O)cc1O`, for which the Potency result in test [1], in test [2], in test [3] and in test [4] was “inactive” in each case.

`c1cnc2c(n1)CCCC2`: the Potency result in test [1], in test [2], in test [3] and in test [4] was “inactive” in each case.

Take `CCCOC(=O)c1ccc(N)cc1`: the Potency entry in test [1], in test [2] and in test [3] was “inactive” throughout. For the same molecule, the Potency in test [4] is 23.7 µM (active).

As for `CC1=CC(O)CC(C)(C)C1` (configuration not stated), the Potency entry in test [1], in test [2], in test [3] and in test [4] was “inactive” in each case.

On to `COc1ccc(C(=O)c2cccc(O)c2)c(OC)c1`, for which the Potency entry in test [1], in test [2], in test [3] and in test [4] was “inactive” in each case.

Take `O=c1[nH]c2ccc(S(=O)CCN3CCC(Cc4ccc(F)cc4)CC3)cc2o1` (configuration not stated): the Potency result in test [1], in test [2], in test [3] and in test [4] was “inactive” each time.

As to `CCCOC(=O)c1ccc(C(=O)OCCC)nc1`, the Potency result in test [1], in test [2] and in test [3] was “inactive” in each case. In addition, the Potency in test [4] is 68.6 µM (active).

With `CCCCC(CC)CNCC(CC)CCCC` (configuration not stated), the Potency entry in test [1], in test [2], in test [3] and in test [4] was “inactive” in each case.

With `COC(=O)c1cc(S(N)(=O)=O)ccc1OC`, the Potency entry in test [1], in test [2], in test [3] and in test [4] was “inactive” each time.

Regarding `CC(C)(C)C(=O)O`, the Potency entry in test [1], in test [2], in test [3] and in test [4] was “inactive” in each case.

With `CCCCCCOC(=O)C(C)C`, the Potency result in test [1], in test [2], in test [3] and in test [4] was “inactive” each time.
